Only a selection was taken, and hits are over-represented in it overall.
CBFb-RUNX1 inh = blocks binding between human CBF-beta and RUNX1; Potency, µM (series often up to 59.8 µM), hits mostly inhibitors; Q01196+Q13951; 230,000 tested, under 10 active; AID 1477; AlphaScreen CBFb-His/RUNX1-biotin binding, biochemical; active = well fitted curve in the direction sought with a large enough effect; inconclusive = small, poorly fitted or top-dose-only effect, or effect the other way, or another doubt; inactive = no such curve, though single readings can be large or run the other way
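His-tagged CBF-beta and biotinylated RUNX1 (30 nM each) were premixed 20 min at room temperature, exposed to compound for 15 min, then given nickel-chelate and streptavidin AlphaScreen beads (50 ng each). After 90 min, AlphaScreen signal was read.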
Rango-impB inh = inhibitors of Rango-importin beta complex formation; Q14974; Rango CFP/YFP FRET sensor + importin beta, 45 min; Potency, µM (doses to about 92.2 µM); hit rate 0.031% among 340,000; AID 540263; also: nearly all actives have a fitted effect of over 15% in size
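Inhibition scored from the CFP 486 nm/YFP 530 nm FRET ratio 45 min after adding 0.125 microM importin beta to 50 nM Rango biosensor preincubated 5 min with compound (room temperature, PBS with DTT, Tween-20, BSA). No-importin wells as positive control.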
ClpP mod = qHTS Assay for Activators of ClpP | purified B. subtilis ClpP, FRET peptide cleavage, 20 min | Potency, µM (doses to about 57.5 µM) | hit rate 1.9% among 340,000; active = well fitted falling curve with a large enough effect; inconclusive = small, poorly fitted or top-dose-only effect; inactive = no such curve, though single readings can be large or run the other way; also: the source files actives as falling curves though it sought activators and does not explain the sign; nearly all actives have a fitted effect of over 65% in size
Target sequence (P80244 whole entry, looked up): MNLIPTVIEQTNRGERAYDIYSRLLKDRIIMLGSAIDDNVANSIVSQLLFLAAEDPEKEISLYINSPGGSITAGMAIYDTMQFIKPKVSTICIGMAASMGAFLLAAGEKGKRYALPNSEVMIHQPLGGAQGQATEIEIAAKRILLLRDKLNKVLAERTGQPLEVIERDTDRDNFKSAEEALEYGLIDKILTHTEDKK
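FRET quenching reversal measured ClpP activation: 10 microg/mL B. subtilis ClpP at pH 8 with the FRET-FV decapeptide, read at 430 nm after 320 nm excitation. The 20-min minus 0-min signal was scaled between DMSO/no-enzyme wells and ADEP (5.8 microM final).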
Rango dissoc inh = inhibitors of RanGTP-induced Rango-importin beta complex dissociation; Potency, µM (highest dose often 46.1 µM); AID 540253; hit rate 0.071% among 340,000; O95149+P62826; Biochemical FRET Rango-importin beta, RanGTP-induced dissociation; also: nearly all actives have a fitted effect of over 45% in size
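Two FRET readings bracket the reaction: one 5 min after compound meets Rango–importin beta, another 45 min after RanGTP-RCC1 (0.6 uM Ran, 0.2 uM RCC1, 2 mM GTP) is added. Only the second defines inhibition.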
MBNL1-CUG inh = blocks human MBNL1 binding to CUG repeat RNA. Q9NR56. TR-FRET MBNL1-His/biotin-(CUG)12 binding, 665/545 ratio. Potency, µM (doses to about 57.5 µM), most hits filed as inhibitors. hit rate 0.036% among 280,000. AID 2675; active = well fitted inhibition curve with a large enough effect in the signal ratio, with a control signal flat, not every such curve was filed as active; inconclusive = small, poorly fitted or top-dose-only effect, or effect the other way, or a change in a side signal; inactive = no such curve, though single readings can be large or run the other way; the % refers to the signal ratio
Target sequence (Q9NR56 whole entry, looked up): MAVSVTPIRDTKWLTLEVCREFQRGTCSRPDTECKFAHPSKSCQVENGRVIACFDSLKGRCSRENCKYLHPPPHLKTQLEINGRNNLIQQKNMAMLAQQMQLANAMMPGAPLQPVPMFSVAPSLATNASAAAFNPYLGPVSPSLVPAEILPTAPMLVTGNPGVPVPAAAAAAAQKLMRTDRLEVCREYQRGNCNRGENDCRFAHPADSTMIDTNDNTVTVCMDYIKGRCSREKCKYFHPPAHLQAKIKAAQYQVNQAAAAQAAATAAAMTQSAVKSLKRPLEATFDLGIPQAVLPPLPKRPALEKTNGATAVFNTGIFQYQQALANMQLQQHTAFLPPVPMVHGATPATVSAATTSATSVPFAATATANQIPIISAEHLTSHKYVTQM
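Compounds (final 92 nM to 58 uM) are added to His-tagged MBNL1 and biotin-(CUG)12, then terbium anti-His antibody and streptavidin-XL665 (5 nM final). After 60 min at room temperature, the 665/545 nm ratio is read.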
Numbers stand for hits; 0 = inactive; ? = inconclusive; - = no result shown; ! = repeats disagree; [ ] = remark or other dose. Unless noted, calls follow the shape of the full dose curve.

SMILES	CBFb-RUNX1 inh	Rango-impB inh	ClpP mod	Rango dissoc inh	MBNL1-CUG inh
Cc1ccc(-c2nc3cc(N)ccc3o2)cc1	0	0	0	0	?
CCCN1CCN(c2ncnc3sc(C(=O)Nc4ccc(OC(F)(F)F)cc4)c(C)c23)CC1	-	-	0	-	-
Cc1ccc(-n2nc3c(=O)n(CCCC(=O)NCCc4ccccc4Cl)nc(C)c3c2C)cc1	-	-	0	-	-
N#CC(=Cc1ccc(O)c(O)c1)C(=O)NCc1ccccc1	-	-	0	-	-
COc1cc(-c2nc(-c3ccc4c(c3)-c3ccccc3S4(=O)=O)c(-c3ccccc3)[nH]2)cc(OC)c1OC	0	?	0	?	0
CCOc1ccc2nc(C)cc(C(=O)O)c2c1	0	0	3.2µM	0	0
N#CC1(C#N)C(c2ccccc2)OC23CCCCC2C1(C#N)C(=N)O3 (stereo unspecified)	0	?	14µM	?	-
Cc1cccc(S(=O)(=O)NCCC(=O)OC(C)C(=O)NC(=O)NC2CCCCC2)c1 (stereo unspecified)	0	0	32µM	0	0
CCN1C=C(Cc2ccccc2C)C2=C(C1)C(c1ccccc1C)C(C#N)=C(N)O2 (stereo unspecified)	0	?	0	8.2µM	0
COC(=O)C(C(=O)OC)c1ccccc1NC(=O)OCc1ccccc1	-	-	0	-	-
CCOC(=O)c1c(NC(=O)c2cc3nc(-c4ccc(OC)cc4)cc(C(F)(F)F)n3n2)sc2c1CCC(C)C2 (stereo unspecified)	-	-	31.6µM	-	-
Cc1nc2ccn(Cc3ccco3)c(=O)c2cc1C(=O)NCc1ccc(Cl)cc1	-	-	0	-	-
COc1cccc(-c2nn(C)c3sc(C(=O)NCc4ccco4)cc23)c1	0	0	22µM	0	0
COc1cccc(C2CC(=O)Nc3c2c(=O)[nH]c2nc4ccccc4n32)c1 (stereo unspecified)	-	-	0	-	-
c1ccc(-c2ccc(-c3nc(-c4ccccn4)no3)cc2)cc1	0	0	25µM	0	0
COc1ccc2c(c1)sc1ncc(C(=O)NCc3ccc(OC(C)C)cc3)c(=O)n12	-	-	0	-	-
O=c1[nH]cnc2nc(-c3ccccc3)c(-c3ccccc3)nc12	0	0	28µM	0	?
CCOCCCNC(=O)/C(C#N)=C/c1cc(OC)c(O)c([N+](=O)[O-])c1	0	0	-	0	?
CCCCC(=O)Nc1c(O)c2ccccc2[nH]c1=O	0	0	?	0	0
Cc1cc(C(F)(F)F)c2c(C)nn(CCc3nn[nH]n3)c2n1	0	0	17.8µM	0	0
CCOC(=O)c1c(-c2ccccc2)oc2ccc(OCC)cc12	0	0	-	0	0[11.5 µM]
CC(C)(C)c1cc(C(=O)NNc2cc(C(F)(F)F)ccc2Cl)n(Cc2ccccc2)n1	0	0	3.2µM	0	-
Cn1c(=O)c2c(nc(SCC(=O)Nc3ccc(OC(F)(F)F)cc3)n2Cc2cccc(C(F)(F)F)c2)n(C)c1=O	-	-	0	-	-
O=C(CN1C(=O)C(=O)N(CCC2=CCCCC2)C1=O)c1c[nH]c2ccccc12	-	?	11µM	0	-
CCOc1ccccc1-c1nc(SCC(=O)c2ccc(OC)c(Br)c2)n[nH]1	-	-	0	-	-
SMILES	CBFb-RUNX1 inh	Rango-impB inh	ClpP mod	Rango dissoc inh	MBNL1-CUG inh
COC(=O)c1cc2c(ccn2-c2ccc(F)cc2)n1Cc1cccc(OC)c1	0	0	28µM	0	0
Cc1cc(-c2ccc(S(=O)(=O)Nc3cccc(C)c3C)s2)on1	-	-	0	-	-
Cc1ccc(-n2nc(C)c3c(C(=O)Nc4ccc(Br)c(C)c4)cc(C)nc32)cc1	-	-	0	-	-
C=CCNC(=S)N/N=C/c1ccc(N(CC)Cc2ccccc2)cc1	0	?	8.91µM	0	0
COc1cccc(-n2c(=O)c3cc(OC)c(OC)cc3n(CC(=O)Nc3cc(C)[nH]n3)c2=O)c1	0	0	28.2µM	0	-
Cc1cc(C)cc(NC(=O)CSc2nccn2C2CCCC2)c1	-	-	0	-	-
COc1ccc(C2Nc3ccccc3C(=O)N2c2ccc(C)cc2)cc1Cn1nc(C)c([N+](=O)[O-])c1C (stereo unspecified)	0	0	0	0	0
COc1ccc(OC)c(CCNC(=O)Cn2ccc3cc(S(=O)(=O)N4CCCCC4)ccc32)c1	-	-	0	-	-
COc1ccc(OC)c(-c2cc(C(=O)N3CCc4ccccc4C3)no2)c1	0	?	25µM	0	0
COc1ccc(CC(=O)N2CCc3cc(OC)c(OC)cc3C2COc2ccc3c(C)cc(=O)oc3c2)cc1OC (stereo unspecified)	-	-	0	-	-
COC(=O)C1=CN(Cc2ccc(OC)c(OC)c2)C=C(C(=O)OC)C1c1cccc(F)c1	-	?	0	5.8µM	0
CCCCN(C)Cc1cc(=O)oc2cc3c(cc12)CCCC3	0	0	14µM	0	-
CCC(=O)c1ccc(OCC(=O)Nc2nc(C)cs2)cc1	-	0	0	0	-
O=C(Nc1nc2ccc(Cl)cc2s1)c1cccc(N2C(=O)CCC2=O)c1	-	0	35µM	0	-
O=C(c1c[nH]c2ccc(S(=O)(=O)N3CCC4(CC3)OCCO4)cc2c1=O)N1CCOCC1	0	0	15.8µM	0	0
Cc1ccc(C)c(OCCC(=O)Nc2cccc(S(=O)(=O)NC3=NCCCCC3)c2)c1	-	0	0	0	-
COc1ccc(C2NC(=O)c3ccccc3N2)cc1OC (stereo unspecified)	0	0	?	0	0
Cc1ccc(C)c(Oc2cc(NC(=O)CCCn3nc(C)c([N+](=O)[O-])c3C)cc([N+](=O)[O-])c2)c1	0	0	0	0	0
CCOc1cc2[nH]c(=O)n(CCCC(=O)NCc3ccco3)c(=O)c2cc1OCC	0	0	25µM	0	0
O=C(CNc1cccc2ccccc12)c1ccc([N+](=O)[O-])cc1	0	0	5.6µM	0	?
Cc1cnc2c(c1SCC(=O)NCc1ccc(F)cc1)c(=O)n(C)c(=O)n2C	-	-	0	-	-
O=C(CSc1nc2ccc(Cl)cc2[nH]1)NC1CCCc2ccccc21 (stereo unspecified)	0	0	-	0	0
COc1cc(OC)c2c(-c3cccc(-c4ccc(NC(C)=O)cc4)c3)cc(=O)oc2c1	0	0	?	0	-
COc1ccc(-c2nc(C#N)c(NCCc3ccccc3)o2)cc1	0	0	32µM	0	0
CCS(=O)(=O)N1CC(=O)N(c2ccc(Cl)cc2C)C(C)(C(=O)NC2CCCCC2)C1 (stereo unspecified)	-	-	0	-	-
SMILES	CBFb-RUNX1 inh	Rango-impB inh	ClpP mod	Rango dissoc inh	MBNL1-CUG inh
COc1cc2c(cc1NC(=O)Nc1ccccc1)oc1ccccc12	0	0	28µM	0	0
COc1ccc2nc(C)cc(C(=O)O)c2c1	0	0	8.9µM	0	0
O=C(Nc1cccc2ccccc12)c1ccc([N+](=O)[O-])cc1	-	0	0	0	0
O=S(=O)(c1ccc(Cl)cc1)N1CCN(c2nc(-c3cccs3)nc3ccccc23)CC1	0	0	20µM!	0	0
CCOc1ccc(-c2oc3ccccc3c(=O)c2O)cc1OCC	-	-	32µM	-	-
CC(N)(C(=O)O)c1cccc(CC(=O)O)c1 (stereo unspecified)	0	-	-	-	-

High-throughput results (PubChem)
